Screening results from PubChem.
PI4K2A block – PI4K2A (human) kinase inhibition; Q9BTU6; purified PI4K2A, ADP-Glo luminescence, 1 h; stronger effect = lower value; activity change, negative = inhibition, % at 76.9 µM; 420,000 tested, 0.13% active; AID 1346378; in the data active = activity change below about -50%; inconclusive = mostly about -30% to -49%
Target sequence (Q9BTU6 whole entry, looked up): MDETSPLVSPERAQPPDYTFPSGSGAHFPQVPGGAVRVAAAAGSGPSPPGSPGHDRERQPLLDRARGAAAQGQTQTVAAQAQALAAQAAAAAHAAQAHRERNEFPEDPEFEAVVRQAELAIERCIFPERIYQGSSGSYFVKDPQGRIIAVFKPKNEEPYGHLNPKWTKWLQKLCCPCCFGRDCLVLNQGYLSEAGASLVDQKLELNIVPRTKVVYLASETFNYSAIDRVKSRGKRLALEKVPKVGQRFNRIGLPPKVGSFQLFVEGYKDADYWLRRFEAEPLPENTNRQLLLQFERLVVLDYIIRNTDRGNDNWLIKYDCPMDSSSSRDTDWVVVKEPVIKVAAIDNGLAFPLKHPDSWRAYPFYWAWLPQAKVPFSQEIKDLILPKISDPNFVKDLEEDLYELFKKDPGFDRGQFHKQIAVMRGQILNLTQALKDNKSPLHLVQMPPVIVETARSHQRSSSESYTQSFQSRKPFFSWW
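Compounds are screened against recombinant PI4K2A using PI as substrate and ATP, the latter dispensed at 300 microM. Reactions run one hour at ambient temperature before ADP-Glo detection; full inhibition defined by wells lacking enzyme.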
KB-V1 cytotox – kills drug-selected multidrug resistant KB-V1 cells. KB-V1 MDR cells viability, CellTiter-Glo, 72 h. Potency, µM (titrated, usually from 46.1 µM), usual class: cytotoxic. 400,000 tested, 3.4% active. AID 1347076; also: nearly all actives have a fitted effect of over 60% in size
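Cells of the MDR subline KB-V1 are plated, dosed with compound at multiple concentrations, and incubated 72 h at 37 degrees C; CellTiter-Glo is then added and luminescence read after 10 min.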
A549 viability – kills or reduces viability of A549 cells in Nrf2 counter-screen | A549 ARE-Fluc cells, CellTiter-Fluor viability, 18-24 h | Potency, µM (series often up to 46 µM), actives largely listed as inhibitors | 390,000 tested, 0.16% active
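Cytotoxicity counterscreen: CellTiter-Fluor fluorescence was measured in A549 ARE_Fluc cells after 18-24 h of compound exposure in a concentration series. The subsequent BugLite luminescent read reports ARE-luciferase activity.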
Nrf2 inh – inhibitors of Nrf2 signaling. A549 ARE-Fluc reporter, luciferase luminescence, 18-24 h. 360,000 tested, 2.1% active. Potency, µM (series often up to 46 µM), usual class: inhibitors; also: nearly all actives have a fitted effect of over 60% in size
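A549 ARE_Fluc cells, 5000/well, 5% FBS OPTI-MEM; compounds in dose-response, 18-24 h at 37 °C/5% CO2; CellTiter-Fluor viability read (Ex 405/Em 525), then BugLite luciferase luminescence = Nrf2 activity.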
Giardia killer – Giardia lamblia killing; Giardia lamblia trophozoite viability; activity change, % at 7.66 µM, hits read low; 340,000 tested, 0.15% active; in the data active = activity change below about -80%; inconclusive = between about -30% and that limit;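 also: parasites exposed to compound for two days anaerobically before the ATP read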
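Giardia trophozoites, 100 cells per well, were exposed to compounds for 48 hrs at 37 deg C under anaerobic conditions; viability was then read as ATP content by bioluminescence after 15-30 min at room temperature.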
KB-3-1 cytotox – KB-3-1 parental cell cytotoxicity | Potency, µM (titrated, usually from 46.1 µM), usual class: cytotoxic | AID 1347075 | KB-3-1 viability, CellTiter-Glo ATP luminescence, 72 h | 400,000 tested, 1.4% active; also: nearly all actives have a fitted effect of over 60% in size
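Screening of KB-3-1 cells (DMEM, 10% FBS, phenol-red free) ran from lowest to highest compound concentration; after 72 h at 37 °C viability was read luminescently and curves fitted.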
Numbers stand for hits; i = inactive; ? = inconclusive; nt = no result given; ! = not confirmed by another sample; [ ] = another dose, or the depositor's remark. Hits are enriched below; roughly 5.7% of the tested compounds scored in any of these assays. Unless noted, calls follow the shape of the dose curve; as a rule, active = well fitted curve in the direction sought with a large enough effect; inconclusive = small, poorly fitted or top-dose-only effect, or another doubt; inactive = no such curve, though single readings can be large; an effect the other way counts as inactive or inconclusive.

SMILES	PI4K2A block	KB-V1 cytotox	A549 viability	Nrf2 inh	Giardia killer	KB-3-1 cytotox
COc1ccc(CNC(=O)C(=O)NCC2CCCO2)cc1 (stereo not given)	i	i	i	i	i	18.4µM
Cc1ccc(-c2nnc(-c3ccccc3)c(-c3ccccc3)n2)cc1	i	18µM	i	i	i	i
COc1cc(CN(C(=S)NCC(=O)NC2CCCC2)C2CCCC2)cc(OC)c1OC	i	13µM	i	i	i	i
CC(=O)c1ccc(NC(=O)c2ccc(-c3nc(CSc4ccc(C)cc4)c(C)o3)cc2)cc1	i	i	i	?	nt	?
O=C(COc1ccc(Br)cc1)Nc1ccc(CN2CCOCC2)cc1	i	i	i	23.1µM	i	i
CCOC(=O)c1cccc(NC(=O)CN(C)S(=O)(=O)c2cc(OC)ccc2OC)c1	i	nt	nt	nt	nt	nt
Cn1c(SCC(=O)N2CCCC2)nc2ccccc21	i	i	i	i	i	i
COC(=O)[C@@]12C[C@@H](CC(=O)N3CCN(C(=O)c4ccco4)CC3)C(=O)N(Cc3cccc4ccccc34)C1=CCC(C)(C)C2	i	23µM	nt	nt	nt	?
O=C(O)CCn1nnc(-c2cccs2)n1	i	i	i	i	i	i
Cc1cc(C)cc(N2C(=O)CSC23C(=O)N(CC(=O)NCCc2ccccc2)c2ccccc23)c1 (stereo not given)	i	i	i	i	nt	i
O=c1c2ccccc2n(Cc2ccccc2)n1[C@@H](Cc1ccccc1)Cn1cc(C2CCCC2)nn1	i	nt	nt	nt	nt	nt
O=C(Nc1cccc(-c2csc(Nc3cccc(C(F)(F)F)c3)n2)c1)c1cc([N+](=O)[O-])cc(C(F)(F)F)c1	i	i	i	?	i	i
Cc1ccc(NC(=O)CSc2nnc(C3CC3)n2C)cc1S(=O)(=O)N1CCCCC1	i	i	i	15µM	i	i
COC(=O)c1ccccc1NC(=O)CN1CCC(n2nnc3cc(C(F)(F)F)ccc32)CC1	i	4.1µM	i	i	i	?
COc1cc(NC(=O)C(OC(=O)CNC(=O)c2ccccc2)c2ccccc2)cc(OC)c1 (stereo not given)	nt	nt	i	i	nt	nt
CC(C)OC(=O)C1=CNCC(C)(C)c2c1[nH]c1cc(F)ccc21	i	nt	nt	nt	nt	nt
COc1ccc(N=C2SCC(=O)N2CCc2ccc(OC)c(OC)c2)cc1	i	i	i	?	i	?
COc1ccc(-c2cnc(SCC(=O)Nc3nc(C(C)(C)C)cs3)n2Cc2ccco2)cc1	i	?	i	20.6µM	i	?
CCCCOc1ncnc2c1[nH]c1ccc(C)cc12	i	7.3µM	i	?	i	?
O=C(CNc1cccc([N+](=O)[O-])c1)N/N=C/c1ccc([N+](=O)[O-])o1	i	?	i	i	-107	?
COc1ccc(Nc2nc(NCCO)nc(N3CCCC3)n2)cc1	i	i	i	i	i	i
CC1(C)CC(=O)C=C(Nc2ccccc2NC(=O)c2ccc(F)cc2F)C1	i	nt	nt	nt	nt	nt
COc1ccc(Cl)cc1NC(=O)CN(C)C(=O)CCC(=O)c1cc(C)sc1C	i	i	16.4µM	8.2µM	i	i
CCc1ccc(CN(Cc2ccco2)C(=O)c2ccc(C)cc2)cc1	i	nt	i	i	nt	nt
Ic1ccc(Nc2nc(NCCN3CCOCC3)nc(N3CCCC3)n2)cc1	nt	?	nt	nt	nt	i
SMILES	PI4K2A block	KB-V1 cytotox	A549 viability	Nrf2 inh	Giardia killer	KB-3-1 cytotox
O=C(COc1ccc(-c2nnc(N3CCCCC3)c3ccccc23)cc1)N1CCCCC1	i	?	i	?	i	?
COc1ccc(-c2nc(-c3ccncc3)no2)cc1	i	?	i	?	i	i
O=S(=O)(c1cccc(-c2nc3ccccc3s2)c1)N1CCCC1	i	15µM	i	nt	i	?
COC(=O)C1=C(C)N(CCCC(=O)O)C(=O)NC1c1ccccc1OS(=O)(=O)c1ccccc1[N+](=O)[O-] (stereo not given)	i	i	i	i	i	i
CN(Cc1cccs1)C(=O)c1cccc(S(=O)(=O)N2CCCCCC2)c1	i	18.4µM	i	i	i	i
COc1cc(C(=O)N2CCN(c3ccc([N+](=O)[O-])cc3)CC2)ccc1OCc1c(C)noc1C	i	?	i	?	i	i
COc1cc(Br)cc(CN2CCN(C/C=C/c3ccccc3)CC2)c1O	i	i	i	nt	i	i
C=CCn1c(SCc2csc(-c3ccc(C)cc3)n2)nnc1-c1ccccc1OC	i	13µM	?	?	i	i
Cc1ccc(S(=O)(=O)Nc2ccc3nc(-c4ccc(F)cc4)oc3c2)cc1	i	i	i	i	nt	i
Cc1ccc(C)c(NC(=O)CN(C)C(=O)c2ccc3[nH]c4c(c3c2)CC(C)CC4)c1 (stereo not given)	i	?	?	18.4µM	i	i
Cc1cc2[nH]c3ccccc3c2c(C)n1	i	16µM	?	?	i	?
Cc1cc(Br)ccc1NC(=O)CNC(=O)Cn1ncc(Cl)c(Cl)c1=O	i	?	i	i	i	5.17µM
Cc1cc(C)nc(Nc2ccc(O)cc2)n1	i	i	i	i	i	i
CCc1c(C)nc2ncnn2c1N1CCC(C(=O)Nc2ccc(C)cc2)CC1	i	i	i[1.84 µM]	13µM	i	i
CCOC(=O)c1c(NC(=O)c2c(Br)cnn2C)c(C#N)nn1-c1ccccc1	i	?	i	18µM	i	i
COc1ccccc1OCCCn1c(=O)oc2ccccc21	i	i	i	nt	i	i
Cc1ccc(-c2cc(C(=O)N/N=C/c3ccc([N+](=O)[O-])o3)c3ccccc3n2)o1	i	?	?	21µM	-92	i
Cc1ccc(-c2cc(C(=O)NN=Cc3sccc3C)[nH]n2)cc1C	i	nt	nt	nt	nt	nt
Cc1ccc(NC(=O)CSc2nnc(-c3cccs3)n2Cc2ccco2)cc1	i	i	i	nt	i	i
CCOc1cc(CNC(=O)Cn2ncn3c(cc4cc(F)ccc43)c2=O)cc(OCC)c1OCC	i	i	i	i	nt	i
Cc1ccsc1/C=C/c1ccc2cccc(O)c2n1	i	13µM	?	i	i	?
CCN(C(=O)C(C)Sc1nnc(-c2ccncc2)n1C)C1CCCCC1 (stereo not given)	i	16µM	i	i	i	i
OC(CNCC(c1ccc(Cl)cc1Cl)c1c[nH]c2ccccc12)c1ccccc1 (stereo not given)	i	23µM	?	?	i	i
CSc1nc(N(C)NC(=O)c2ccc(Cl)cc2)c2ccccc2n1	i	2.9µM	?	i	i	0.58µM
CC1(C)Oc2ccc(C(=O)NCCCN3CCCC3)cc2NC1=O	i	nt	nt	nt	nt	nt
Cc1cc(C)c(C(=O)/C=C/c2cccc3ccccc23)c(=O)[nH]1	i	8.2µM	?	18.4µM	i	6.51µM
